# Values joined by “and” are separate entries in the source; they are usually repeats but may differ in a detail not shown here. Equal values may be shown once. About 83,000 compounds went through this panel and 20% of them were active in at least one assay; those are over-represented in the sample as a whole.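 Percent growth is the endpoint: 0 to 100 indicates growth inhibition (40 means 60% inhibition), 0 means no net growth, and negative values indicate cell death.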 Unmarked numbers belong to inactive results. Active and inactive are the calls of the source. The calls were made as follows: active = growth percent below 10; inactive = the rest.
# Test system: MDA-MB-468 breast
# Assay: NCI-60 one-dose screen, 48 h (100 = growth as untreated, 0 = no growth, -100 = all killed)
# Details: 10 µM unless noted
row,Compound,growth
1,CCN(CC)CCCC(C)NC(=S)N/N=C(\C)c1ccccn1 (stereo not given),-7.86% (active)
2,CC1(C)CCc2cc(-c3ccn(S(=O)(=O)c4ccc(Cl)cc4)n3)ccc2O1,48.9%
3,C#C[C@]1(O)CC[C@H]2[C@@H]3CC=C4c5sc(-c6cccc(F)c6)nc5CC[C@]4(C)[C@H]3CC[C@@]21C,71.1%
4,COc1ccc(/C=C2/SC(=Nc3c(C)nn(-c4ccccc4)c3N)NC2=O)cc1,7.17% (active)
5,O=C(c1ccccc1)C(CCc1ccccn1)CCc1ccccn1,108%
6,CCN1C(=O)N(CC)C2C1NN=C1SCC(=O)N12 (stereo not given),18.2%
7,Cc1ccc(C2=NN(C)C(=O)C3(CCCC3)C2)cc1,98.7%
8,COc1ccc2c3ccnc(C(F)(F)F)c3n(CCCCN)c2c1,33.7%
9,O=S(=O)(Nc1cccc2cc(OS(=O)(=O)c3ccccc3)ccc12)c1ccccc1,13.4%
10,Nc1c(C(=O)Nc2ccncc2)sc2nc3c(cc12)CCCCCC3,87.8%
11,N#CCNC(=O)c1ccc(-c2ccnc(Nc3ccc(N4CCOCC4)cc3)n2)cc1,9.99% (active)
12,COC(=O)[C@]12CC[C@@H](C)[C@H](C)[C@@H]1C1=CC[C@@H]3[C@@]4(C)C[C@@H](OC(=O)c5ccco5)[C@H](O)[C@@](C)(CO)[C@@H]4[C@H](O)C[C@@]3(C)[C@]1(C)CC2,-89.1% (active)
13,COc1ccc(C(C)=C(c2ccc(OCCN3CCCCCC3)cc2)c2ccc(OCCN3CCCCCC3)cc2)cc1,-69.5% (active)
14,O=C(Nc1ccc(F)cc1)Nc1ccc(CCO)cc1,105%
15,N#Cc1c(-c2ccccc2)cc(-c2ccccc2)n(CCCCC(=O)NO)c1=O,20%
16,O=C1NC(=O)/C(=C/C=C/c2ccccc2)S1,63.3%
17,Cc1ccc(CSC(=N)N)cc1C,104%
18,Clc1ccc(Cc2ccncc2)cc1,99.2%

row,Compound,growth
1,COC(C(=O)[C@@H](O)[C@@H](C)O)[C@@H]1Cc2cc3cc(O[C@H]4C[C@@H](O[C@H]5C[C@@H](O)[C@H](O)C(C)O5)[C@H](O)C(C)O4)c(C)c(O)c3c(O)c2C(=O)[C@H]1O[C@H]1C[C@@H](O[C@H]2C[C@@H](O[C@H]3C[C@@H](O)[C@H](OC)C(C)O3)[C@@H](O)C(C)O2)[C@H](O)C(C)O1 (stereo not given in full),-60% (active)
2,NC(=O)c1c(NC(=O)COC(=O)Cc2ccccc2F)sc2c1CCC2,112%
3,O=C(CSc1nc2ccc([N+](=O)[O-])cc2[nH]1)Nc1ccc(F)c(Cl)c1,-14.9% (active)
4,CCOC(=O)N(O)c1ccc(/C=C/c2ccccc2)cc1,-59.5% (active) and -52.6% (active)
5,N#C/C(=C\c1ccc(Br)cc1)n1nnc2c(F)cccc21,-10.8% (active)
6,COc1ccc(-n2ncn(CCCCCCn3cnn(-c4ccc(OC)cc4)c3=O)c2=O)cc1,84.8%
7,Nc1c(C(=O)Nc2cccc3ccncc23)sc2nc3c(cc12)C(=O)CCC3,-12.6% (active)
8,COc1ccccc1NC(=O)OCC#CCOC(=O)Nc1ccccc1OC,92.6% and 89.9%
9,O=C1c2ccccc2C(=O)c2c1ccc1[nH]c(-c3cccs3)nc21,99.6%
10,CCCCOc1ccc(/C=C2/SC(N3CCOCC3)=NC2=O)cc1OCC,97.8%
11,C#CC#CC#CC#CC#CC#CC#CC#CC[C@@H]1OC[C@H](COC(=O)O[C@@H](C(=O)O[C@H]2C[C@@]3(O)[C@@H](OC(=O)c4ccccc4)[C@@H]4[C@]5(OC(C)=O)CO[C@@H]5C[C@H](O)[C@@]4(C)C(=O)[C@H](OC(C)=O)C(=C2C)C3(C)C)[C@@H](NC(=O)c2ccccc2)c2ccccc2)O1,-8.1% (active)
12,CC1=C2CC/C(C)=C/CC[C@]3(C)O[C@H]3CC/C(C)=C/[C@H]2OC1,98.6%
13,Cn1c(=O)c2[nH]c(CCCCCCCCc3nc4ccccc4[nH]3)nc2n(C)c1=O,10.7% and 21.7%
14,COc1ccc(/C=C/C(=O)Nc2ccc(-c3nc4ccc(F)cc4s3)cc2)cc1,-12.9% (active)
15,CC(=O)Nc1c(C)cc(C)cc1C,108%
16,CC(=O)c1ccc2c(ccc3ccccc32)c1,95.5%
17,COc1cc(/C=N/NC(=O)c2cnn3c2NC(c2ccccc2)C3)cc(OC)c1OC (stereo not given),62.8%

# Reference: PubChem BioAssay (NCI)
